Screening results from PubChem BioAssay.
Mito fusion act: qHTS Assay for Small Molecule Inhibitors of Mitochondrial Division or Activators of Mitochondrial Fusion; hit rate 0.23% among 320,000; Potency, µM (top dose mostly 46.1 µM), inactives show at the highest dose growth rescue (activation), usual class: activators; AID 485298, 2010; S. cerevisiae fusion-defective mutant growth rescue, CellTiterGlo 48 h; also: % of control where 0% means no effect; nearly all actives have a fitted effect of over 45% in size
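Yeast fusion mutant, YPEG (non-fermentable carbon), compound, 48 h at 37C non-permissive; CellTiterGlo added, 10 min RT, luminescence read. Rescued growth = division inhibition.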
Chronic BCR inh: qHTS Assay to Find Inhibitors of Chronic Active B-Cell Receptor Signaling | ABC-DLBCL IkBa-CBG/CBR reporter, luminescence ratio, 4 h | Potency, µM (titrated, usually from 46.1 µM), for the others: at the highest dose activity change, negative = inhibition, usual class: inhibitors | hit rate 0.05% among 340,000; active = well fitted inhibition curve with a large enough effect in the signal ratio, with a control signal flat, not every such curve was filed as active; inconclusive = small, poorly fitted or top-dose-only effect, or effect the other way, or a change in a side signal; the % refers to the signal ratio;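 also: plate controls were basal doxycycline-induced cells for no effect and cells given 10 µM MG132 for full effect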
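Concentration-response series (up to 46 uM) were applied to TMD8 dual-reporter cells for 4 h at 37C with doxycycline. Green/red ratio, after filter-overlap correction, defined %Activity; red signal alone was normalised to basal cells and zero luminescence.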
Integrin act MD: qHTS for Activators of Integrin-Mediated Alleviation for Muscular Dystrophy. hit rate 0.064% among 350,000. AID 624291, 2012. Potency, µM (top dose mostly 38.3 µM), inactives show at the top dose activation, actives largely listed as activators. alpha7betagal myoblasts, beta-gal FDG fluorescence, 48 h;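 also: 100% = response of the positive control SU9516; nearly all actives have a fitted effect of over 60% in size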
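Alpha7betagal+/- myoblasts (passage 13) were plated 16-24 hr, then exposed to compounds (1:260 dilution of DMSO stock) for 48 hours at 37C. After MPER lysis, β-galactosidase reporter activity was read as FDG fluorescence (ex 480/em 540) after 30 minutes.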
uPA generation: qHTS for Inhibitors of Cell Surface uPA Generation; cell surface uPA generation assay, qHTS; Potency, µM (series often up to 38.3 µM), for the others: at the highest dose activity change, negative = inhibition, actives largely listed as inhibitors; hit rate 0.31% among 330,000; AID 540303, 2011; active = well fitted inhibition curve with a large enough effect; inconclusive = small, poorly fitted or top-dose-only effect; inactive = no such curve, though single readings can be large or run the other way; tested in mouse RAW 264.7 cells; also: % is scaled to controls: 0 for no effect and ±100 for the full control effect; nearly all actives have a fitted effect of over 55% in size
RORg inh: qHTS for inhibitors of ROR gamma transcriptional activity | Drosophila S2 Gal4-RORgamma UAS-luciferase reporter, 20 h | Potency, µM (titrated, usually from 53.6 µM), for inactives: at the highest dose activity change, negative = inhibition, hits mostly inhibitors | hit rate 5.4% among 310,000; also: % is scaled to controls: 0 for no effect and ±100 for the full control effect; nearly all actives have a fitted effect of over 60% in size
Target sequence (P51450 whole entry, looked up, the tested form may be a part): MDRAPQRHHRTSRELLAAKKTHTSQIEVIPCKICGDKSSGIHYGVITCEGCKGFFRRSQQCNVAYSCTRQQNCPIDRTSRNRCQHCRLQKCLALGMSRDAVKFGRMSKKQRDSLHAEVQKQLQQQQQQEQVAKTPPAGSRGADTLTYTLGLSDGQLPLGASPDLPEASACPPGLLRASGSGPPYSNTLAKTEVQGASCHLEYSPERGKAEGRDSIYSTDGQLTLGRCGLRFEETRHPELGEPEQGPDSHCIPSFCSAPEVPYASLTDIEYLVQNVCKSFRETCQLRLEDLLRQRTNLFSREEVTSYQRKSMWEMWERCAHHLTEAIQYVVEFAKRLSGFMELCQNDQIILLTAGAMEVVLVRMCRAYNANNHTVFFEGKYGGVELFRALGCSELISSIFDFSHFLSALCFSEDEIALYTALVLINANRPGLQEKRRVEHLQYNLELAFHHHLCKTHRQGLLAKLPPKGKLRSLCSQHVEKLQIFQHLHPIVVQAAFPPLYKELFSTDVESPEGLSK
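A Gal4/UAS one-hybrid system in insect cells: metallothionein-promoter Gal4–ROR gamma fusion plus Photinus luciferase reporter. Copper sulfate 700 uM final, 20 hr ambient incubation, luminescent detection after 10 min with reagent.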
Gal4-VP16 FLuc: VP16 counterscreen qHTS for inhibitors of ROR gamma transcriptional activity. Potency, µM (series often up to 53.6 µM), for the others: at the top dose activity, negative = inhibition, usual class: inhibitors. hit rate 3.5% among 310,000. Drosophila S2 Gal4-VP16 UAS-luciferase, luminescence, 20 h. AID 2546, 2010;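 also: Gal4-VP16 expression switched on by copper sulfate through the metallothionein promoter; % is scaled to controls: 0 for no effect and ±100 for the full control effect; nearly all actives have a fitted effect of over 50% in size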
Starred values were filed as active, the others as inactive; u = inconclusive; x = no result given; ! = not confirmed by another sample; [ ] = remark or other dose. The list is not random: actives were taken first. Their share in the collection is about 5.5%. Unless noted, calls follow the shape of the dose curve; as a rule, active = well fitted curve in the direction sought with a large enough effect; inconclusive = small, poorly fitted or top-dose-only effect, or another doubt; inactive = no such curve, though single readings can be large; an effect the other way counts as inactive or inconclusive. Potency is read from the fitted curve at half-maximal effect.

SMILES | Mito fusion act | Chronic BCR inh | Integrin act MD | uPA generation | RORg inh | Gal4-VP16 FLuc
COc1cc2c(cc1O)C[C@H]1NCCc3cc4c(c-2c31)OCO4 | -15% | 3% | 0% | u | 10µM* | u
CCOP(=O)(OCC)C(NC(=O)c1ccccc1)=C(Cl)Cl | 1% | 4% | 20% | -7% | 16% | 1%
O=c1cc(CN2CC=C(c3ccccc3)CC2)c2c(ccc3ccccc32)o1 | 7% | u | u | 6% | 5.6µM* | -6%
Cc1ccccc1C(=O)NNC(=S)NC(=O)COc1ccccc1 | 7% | u | 21% | -4% | 13µM* | u
CCCC(C)c1nnc(NC(=O)CCS(=O)(=O)c2ccccc2)s1 (stereo not given) | 0% | u | -42% | -8% | -8% | 0%
O=C(NC(=S)N1C[C@H]2C[C@H](C1)c1cccc(=O)n1C2)c1ccc(Cl)cc1Cl | -3% | u | -1% | 0% | 10µM* | -28%
CCOC(=O)C(O)(c1ccc(NC(=S)NC(=O)c2ccc(Cl)cc2Cl)c(C)c1)C(F)(F)F (stereo not given) | -7% | u | -30% | -4% | 13µM* | u
O=C(NC1(Cc2ccccc2)CCN(Cc2ccc(-c3ccccc3)cc2)C1=O)c1ccccc1 (stereo not given) | u | -3% | -4% | u | x | x
c1ccc2c(c1)CCNC2 | x | x | x | x | -10% | -7%
C=C1C(=O)O[C@@H]2C[C@@H](C)[C@@H]3C=CC(=O)[C@@]3(C)[C@@H](OC(C)=O)[C@H]12 | -59% | u | -40% | u | 1.3µM* | 1.3µM*
O=C(O)c1cc(O)c(O)c(O)c1 | x | x | x | x | 10µM*! | u
O=C(COc1ccccc1)Nc1ccc(Cl)cc1C(=O)c1ccccc1 | 1% | 0% | 0% | -3% | -6% | -2%
CC(C)c1nnc(NC(=O)c2nc(S(=O)(=O)Cc3ccccc3)ncc2Cl)s1 | -38% | u | 0% | -3% | 22µM* | 11µM*
C=CC[C@@H](Cc1ccc(F)cc1)C(=O)OC[C@H]1CCCN1C(=O)[C@H](CC=C)CC(=O)N[C@H](CO)Cc1ccccc1 | x | u | 3% | 24% | x | x
CCCCCCCC(=O)Cl | x | x | x | x | -16% | -4%
CCCCCCC(=O)N/N=C/c1c(O)n(C(C)CC)c(=S)[nH]c1=O (stereo not given) | 1% | -11% | 0% | u | 10µM* | u
COc1ccc(NC(=O)c2cccs2)cc1C(=O)N1CCN(c2ccccc2)CC1 | 8% | 7% | -8% | u | -1% | -1%
COc1ccc(C[C@H]2NC[C@H](O)[C@@H]2OC(C)=O)cc1 | x | x | x | x | u | 35µM*
CN(C1=C(NC(=O)c2ccccc2)C(=O)c2ccccc2C1=O)C1CCS(=O)(=O)C1 (stereo not given) | -5% | 17% | -63% | 10µM* | 14µM* | 7.1µM*
COC(=O)C1=C(c2ccc3ccccc3c2)C[C@@H]2CC[C@H]1N2C(=O)NCc1ccc(C(F)(F)F)cc1 | -3% | -1% | -44% | 11µM* | x | x
Nc1c(C(=O)Nc2ccc3c(c2)OCCO3)nnn1CCc1ccccc1 | 1% | u | 0% | 7.9µM* | u | 13%
Cc1cc(C)cc(N2C(=O)NC(=O)/C(=C\c3cccn3-c3ccc(Cl)cc3)C2=O)c1 | -7% | -3% | 25% | 0% | u | u
C/C=C(\C)C(=O)N[C@@H](c1ccccc1)[C@@H](O)C(=O)O[C@H]1C[C@@]2(O)[C@@H](OC(=O)c3ccccc3)C3[C@](C)(C(=O)[C@H](O)C(=C1C)C2(C)C)[C@@H](O)C[C@H]1OC[C@@]31OC(C)=O (stereo not given in full) | -1% | -3% | u | 0.71µM* | u | -26%
CCOC(=O)C(NC(=O)CC)(Nc1ccc(C(O)(C(=O)OCC)C(F)(F)F)cc1C)C(F)(F)F (stereo not given) | 0% | 3% | -12% | 7% | -2% | -5%
CN1C(=O)/C(=C/c2cccn2-c2ccc3ccccc3c2)C(=O)NC1=S | -4% | u | -5% | -2% | 13µM* | -88%
SMILES | Mito fusion act | Chronic BCR inh | Integrin act MD | uPA generation | RORg inh | Gal4-VP16 FLuc
COCCN(C(=O)CCl)c1c(C)cccc1C | x | x | x | x | 10% | 11%
O=[N+]([O-])c1cc(Cl)c2cccnc2c1O | u | 11µM* | -52% | -9% | 2.8µM* | 4µM*
Cc1cccc(-n2ncc3c(NCCCO)ncnc32)c1 | 0% | u | 17% | 1.8µM* | 8% | -8%
CCC(Cl)[N+](=O)[O-] (stereo not given) | x | x | x | x | 2% | -7%
Cc1ccc(S(=O)(=O)c2ncccc2[N+](=O)[O-])cc1 | -67% | u | -9% | 4µM* | 5.6µM* | 5.6µM*
O=C(Nc1nccs1)C(Cl)(Cl)Cl | u | 0% | 0% | -5% | u | u
Cc1ccc2[nH]c(C(=O)N/N=C/c3ccccc3O)c(C)c2c1 | -7% | u | 8% | 3.5µM* | 1µM* | 6.3µM*
CC1=C[C@H]2[C@]3(O)C(C=C(CO)C[C@]2(O)C1=O)[C@@H]1C(C)(C)[C@]1(O)[C@H](O)[C@H]3C (stereo not given in full) | x | x | x | x | 2% | 1%
NC(=O)CC(NC(=O)c1ccc(Br)cc1)c1ccc(N2CCC(Cc3ccccc3)CC2)c([N+](=O)[O-])c1 (stereo not given) | 1% | -21% | -17% | u | -6% | 20µM*
CN1CCc2cc3c(c4c2[C@H]1Cc1ccccc1-4)OCO3 | x | x | x | x | -35% | -26%
CN1C2CC(=O)CC1C(O)C2 (stereo not given) | x | x | x | x | -5% | -5%
O=C(O)C(Cl)(Cl)Br | x | x | x | x | 4% | -7%
C[C@@H]1C[C@H]2OC(=O)C3(CO3)[C@H]2[C@H](O)[C@]2(C)C(=O)C3OC3[C@@H]12 (stereo not given in full) | -25% | u | x | x | 10µM* | u
Cc1ccc(N=C=O)cc1N=C=O | x | x | x | x | u | 12%
Clc1ccc(C(c2ccccc2Cl)C(Cl)(Cl)Cl)cc1 (stereo not given) | x | x | x | x | 4% | 5%
